One experiment deals with POU1 (OCT1 POU domain) (human, UniProt P14859 260-458). Nature of the experiment: EMSA-SELEX-seq; no BOB1; 20 mM Tris-HCl pH 7.6, 140 mM NaCl, 10% glycerol, 0.5 mM EDTA, 0.05% Triton X-100, 0.1 mg/mL BSA, 0.1 mg/mL poly(dI-dC), 5 mM DTT, room temperature, 20 min; high values mean tight binding. The settings on record: protein: recombinant; dsDNA, one strand shown. The procedure, abridged: (§1)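 Binding preference is the percentage of sequenced 8-mers matching a motif pattern. Tagged POU-domain proteins expressed in E. coli BL21 were purified under denaturing conditions and renatured. For binding, 30 ng protein met 300 ng of a PCR-amplified double-stranded random 35-nt library, with or without 28 ng coactivator protein, in 20 μL Tris–HCl pH 7.6 binding buffer for 20 min at RT. Complex bands were cut from native 6% PAGE, eluted and PCR-amplified over four rounds, then Illumina-sequenced.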
On the technique in general: A gel shift assay detects complexes by their altered migration in electrophoresis.

Another experiment has as its target T1, POU2 (OCT2 POU domain) (human, UniProt P09086 175-386).
T1 sequence: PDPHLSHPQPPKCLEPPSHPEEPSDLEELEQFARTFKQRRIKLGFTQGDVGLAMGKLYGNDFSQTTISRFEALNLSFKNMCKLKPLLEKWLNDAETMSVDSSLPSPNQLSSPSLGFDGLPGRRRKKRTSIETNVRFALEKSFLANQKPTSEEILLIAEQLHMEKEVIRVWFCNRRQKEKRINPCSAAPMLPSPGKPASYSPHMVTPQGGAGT
Described as above. To be noted: protein: recombinant; dsDNA, one strand shown. The procedure, abridged: as §1

Experiment [1] addresses POU1 (OCT1 POU domain);BOB1 (OBF1, OCA-B) (human;human, UniProt P14859;Q16633 260-458;1-256, |). Nature of the experiment: EMSA-SELEX-seq; with BOB1 (ternary complex band); 20 mM Tris-HCl pH 7.6, 140 mM NaCl, 10% glycerol, 0.5 mM EDTA, 0.05% Triton X-100, 0.1 mg/mL BSA, 0.1 mg/mL poly(dI-dC), 5 mM DTT, room temperature, 20 min; high values mean tight binding. To be noted: protein: recombinant;recombinant; copies: 1;1; dsDNA, one strand shown. The method, boiled down:
as §1

In experiment [2] the target is T2, POU2 (OCT2 POU domain);BOB1 (OBF1, OCA-B) (human;human, UniProt P09086;Q16633 175-386;1-256, |).
T2 sequence 1: T1 sequence
T2 sequence 2: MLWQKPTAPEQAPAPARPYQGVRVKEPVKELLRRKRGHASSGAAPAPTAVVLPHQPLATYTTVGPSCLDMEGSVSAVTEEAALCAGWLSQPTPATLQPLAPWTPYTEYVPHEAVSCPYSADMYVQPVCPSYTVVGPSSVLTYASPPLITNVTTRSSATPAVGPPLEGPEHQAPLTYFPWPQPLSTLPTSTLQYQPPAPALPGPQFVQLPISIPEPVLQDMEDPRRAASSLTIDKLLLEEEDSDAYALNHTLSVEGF
The experiment is described as above. The settings on record: protein: recombinant;recombinant; copies: 1;1; dsDNA, one strand shown. The procedure, abridged:
as §1

Among the data in PMC10812921, “Transcriptional Coactivator BOB1 (OBF1, OCA-B) Modulates the Specificity of DNA Recognition by the POU-Domain Factors OCT1 and OCT2 in a Monomeric Configuration” are binding signal values, retold here.

POU1 (OCT1 POU domain), sequence (P14859 260-458): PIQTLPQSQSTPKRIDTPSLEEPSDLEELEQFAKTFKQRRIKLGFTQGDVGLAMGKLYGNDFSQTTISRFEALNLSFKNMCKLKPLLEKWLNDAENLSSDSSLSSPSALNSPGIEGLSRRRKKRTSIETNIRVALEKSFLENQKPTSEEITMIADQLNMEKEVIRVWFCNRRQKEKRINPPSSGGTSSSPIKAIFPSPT

AGGCTAAT: the binding signal with POU1 (OCT1 POU domain) was 0.133 % of ANNNNAAN 8-mers; in the experiment with POU2 (OCT2 POU domain), 0.197 % of ANNNNAAN 8-mers; in experiment [1], 0.0675 % of ANNNNAAN 8-mers; in experiment [2], 0.0908 % of ANNNNAAN 8-mers.
As to AGCGAAAT, the binding signal was 0.0526 % of ANNNNAAN 8-mers with POU1 (OCT1 POU domain), 0.0627 % of ANNNNAAN 8-mers with POU2 (OCT2 POU domain), 0.0492 % of ANNNNAAN 8-mers in experiment [1] and 0.0619 % of ANNNNAAN 8-mers in experiment [2].
With ACGGCAAC, the binding signal was 0.0141 % of ANNNNAAN 8-mers with POU1 (OCT1 POU domain), 0.0109 % of ANNNNAAN 8-mers with POU2 (OCT2 POU domain), 0.0152 % of ANNNNAAN 8-mers in experiment [1] and 0.0124 % of ANNNNAAN 8-mers in experiment [2].
AGAGGAAA: the binding signal with POU1 (OCT1 POU domain) was 0.069 % of ANNNNAAN 8-mers; with POU2 (OCT2 POU domain), 0.0667 % of ANNNNAAN 8-mers; in experiment [1], 0.0687 % of ANNNNAAN 8-mers; in experiment [2], 0.0619 % of ANNNNAAN 8-mers.
Consider AAATAAAA, for which the binding signal with POU1 (OCT1 POU domain) is 0.177 % of ANNNNAAN 8-mers; with POU2 (OCT2 POU domain) it was 0.177 % of ANNNNAAN 8-mers; in experiment [1], 0.199 % of ANNNNAAN 8-mers; in experiment [2] it was 0.171 % of ANNNNAAN 8-mers.
For AGCAGAAG, the binding signal with POU1 (OCT1 POU domain) was 0.0233 % of ANNNNAAN 8-mers; with POU2 (OCT2 POU domain), 0.0207 % of ANNNNAAN 8-mers; in experiment [1] it was 0.0308 % of ANNNNAAN 8-mers; in experiment [2] it was 0.0264 % of ANNNNAAN 8-mers.
AGAACAAG: the binding signal with POU1 (OCT1 POU domain) was 0.0221 % of ANNNNAAN 8-mers; with POU2 (OCT2 POU domain), 0.0334 % of ANNNNAAN 8-mers; in experiment [1], 0.0219 % of ANNNNAAN 8-mers; in experiment [2] it was 0.0231 % of ANNNNAAN 8-mers.
Regarding AGCCAAAC, the binding signal with POU1 (OCT1 POU domain) was 0.0194 % of ANNNNAAN 8-mers; with POU2 (OCT2 POU domain), 0.0196 % of ANNNNAAN 8-mers; in experiment [1], 0.0261 % of ANNNNAAN 8-mers; in experiment [2], 0.0182 % of ANNNNAAN 8-mers.
Take AAGTCAAC: the binding signal was 0.0256 % of ANNNNAAN 8-mers with POU1 (OCT1 POU domain), 0.0236 % of ANNNNAAN 8-mers with POU2 (OCT2 POU domain), 0.0308 % of ANNNNAAN 8-mers in experiment [1] and 0.0272 % of ANNNNAAN 8-mers in experiment [2].
For the sequence AAACCAAA, the binding signal with POU1 (OCT1 POU domain) was 0.0538 % of ANNNNAAN 8-mers; with POU2 (OCT2 POU domain), 0.0506 % of ANNNNAAN 8-mers; in experiment [1], 0.0761 % of ANNNNAAN 8-mers; in experiment [2], 0.0446 % of ANNNNAAN 8-mers.
The matching figures for AGCAGAAC: 0.0179 % of ANNNNAAN 8-mers, 0.0299 % of ANNNNAAN 8-mers, 0.0211 % of ANNNNAAN 8-mers and 0.014 % of ANNNNAAN 8-mers.
In the case of AGTCCAAC, the binding signal with POU1 (OCT1 POU domain) was 0.0114 % of ANNNNAAN 8-mers; with POU2 (OCT2 POU domain), 0.0167 % of ANNNNAAN 8-mers; in experiment [1] it was 0.0144 % of ANNNNAAN 8-mers; in experiment [2], 0.0248 % of ANNNNAAN 8-mers.
The like results for ATTTTAAC were, in that order, 0.0812 % of ANNNNAAN 8-mers, 0.0921 % of ANNNNAAN 8-mers, 0.0652 % of ANNNNAAN 8-mers and 0.0652 % of ANNNNAAN 8-mers.
On to AGCAGAAA, for which the binding signal in the experiment with POU1 (OCT1 POU domain) is 0.0374 % of ANNNNAAN 8-mers; in the experiment with POU2 (OCT2 POU domain), 0.0339 % of ANNNNAAN 8-mers; in experiment [1], 0.0336 % of ANNNNAAN 8-mers; in experiment [2], 0.0281 % of ANNNNAAN 8-mers.
In the case of AAGACAAT, the binding signal in the experiment with POU1 (OCT1 POU domain) was 0.0477 % of ANNNNAAN 8-mers; in the experiment with POU2 (OCT2 POU domain) it was 0.0478 % of ANNNNAAN 8-mers; in experiment [1] it was 0.0382 % of ANNNNAAN 8-mers; in experiment [2], 0.0405 % of ANNNNAAN 8-mers.
Take AAGCTAAT: the binding signal with POU1 (OCT1 POU domain) is 0.0969 % of ANNNNAAN 8-mers; with POU2 (OCT2 POU domain), 0.136 % of ANNNNAAN 8-mers; in experiment [1], 0.0527 % of ANNNNAAN 8-mers; in experiment [2], 0.0644 % of ANNNNAAN 8-mers.
The matching figures for ACGGAAAG: 0.0397 % of ANNNNAAN 8-mers, 0.0443 % of ANNNNAAN 8-mers, 0.0406 % of ANNNNAAN 8-mers and 0.0371 % of ANNNNAAN 8-mers.
The like results for AATGAAAA were, in that order, 0.164 % of ANNNNAAN 8-mers, 0.152 % of ANNNNAAN 8-mers, 0.202 % of ANNNNAAN 8-mers and 0.114 % of ANNNNAAN 8-mers.
Consider ATCCGAAC, for which the binding signal in the experiment with POU1 (OCT1 POU domain) was 0.0217 % of ANNNNAAN 8-mers; with POU2 (OCT2 POU domain), 0.0219 % of ANNNNAAN 8-mers; in experiment [1], 0.0238 % of ANNNNAAN 8-mers; in experiment [2] it was 0.0198 % of ANNNNAAN 8-mers.
ACCCAAAA: the binding signal in the experiment with POU1 (OCT1 POU domain) was 0.0214 % of ANNNNAAN 8-mers; in the experiment with POU2 (OCT2 POU domain) it was 0.015 % of ANNNNAAN 8-mers; in experiment [1] it was 0.0246 % of ANNNNAAN 8-mers; in experiment [2], 0.0206 % of ANNNNAAN 8-mers.
The matching figures for ACGCCAAA: 0.0133 % of ANNNNAAN 8-mers, 0.0219 % of ANNNNAAN 8-mers, 0.016 % of ANNNNAAN 8-mers and 0.0223 % of ANNNNAAN 8-mers.
With ATCGCAAC, the binding signal is 0.0126 % of ANNNNAAN 8-mers with POU1 (OCT1 POU domain), 0.0173 % of ANNNNAAN 8-mers in the experiment with POU2 (OCT2 POU domain), 0.014 % of ANNNNAAN 8-mers in experiment [1] and 0.0239 % of ANNNNAAN 8-mers in experiment [2].
The matching figures for AGTGGAAA: 0.0542 % of ANNNNAAN 8-mers, 0.0512 % of ANNNNAAN 8-mers, 0.0718 % of ANNNNAAN 8-mers and 0.052 % of ANNNNAAN 8-mers.
Regarding AGTAAAAT, the binding signal is 0.226 % of ANNNNAAN 8-mers with POU1 (OCT1 POU domain), 0.179 % of ANNNNAAN 8-mers in the experiment with POU2 (OCT2 POU domain), 0.236 % of ANNNNAAN 8-mers in experiment [1] and 0.148 % of ANNNNAAN 8-mers in experiment [2].
Consider ATAAAAAC, for which the binding signal with POU1 (OCT1 POU domain) is 0.066 % of ANNNNAAN 8-mers; with POU2 (OCT2 POU domain), 0.0633 % of ANNNNAAN 8-mers; in experiment [1], 0.0562 % of ANNNNAAN 8-mers; in experiment [2], 0.0495 % of ANNNNAAN 8-mers.
With ACACAAAA, the binding signal with POU1 (OCT1 POU domain) was 0.0454 % of ANNNNAAN 8-mers; with POU2 (OCT2 POU domain) it was 0.0374 % of ANNNNAAN 8-mers; in experiment [1], 0.0644 % of ANNNNAAN 8-mers; in experiment [2] it was 0.0363 % of ANNNNAAN 8-mers.
Take AGAACAAA: the binding signal in the experiment with POU1 (OCT1 POU domain) was 0.032 % of ANNNNAAN 8-mers; with POU2 (OCT2 POU domain), 0.0524 % of ANNNNAAN 8-mers; in experiment [1], 0.032 % of ANNNNAAN 8-mers; in experiment [2] it was 0.033 % of ANNNNAAN 8-mers.
For ACTGAAAG, the binding signal was 0.0172 % of ANNNNAAN 8-mers with POU1 (OCT1 POU domain), 0.0196 % of ANNNNAAN 8-mers with POU2 (OCT2 POU domain), 0.0273 % of ANNNNAAN 8-mers in experiment [1] and 0.0231 % of ANNNNAAN 8-mers in experiment [2].
As for AACACAAA, the binding signal with POU1 (OCT1 POU domain) was 0.0454 % of ANNNNAAN 8-mers; with POU2 (OCT2 POU domain), 0.0443 % of ANNNNAAN 8-mers; in experiment [1] it was 0.0648 % of ANNNNAAN 8-mers; in experiment [2], 0.0438 % of ANNNNAAN 8-mers.
As for ATAAGAAA, the binding signal is 0.1 % of ANNNNAAN 8-mers with POU1 (OCT1 POU domain), 0.0955 % of ANNNNAAN 8-mers with POU2 (OCT2 POU domain), 0.118 % of ANNNNAAN 8-mers in experiment [1] and 0.0826 % of ANNNNAAN 8-mers in experiment [2].
